Assay results as given in PubChem BioAssay AID1159580 (chemical genetic matrix, 2015).
Several values for one entry are separate records, joined by “and”; a condition that tells them apart may be missing. Equal entries are not always repeated. The campaign covered roughly 5,500 compounds. About 2,000 (36%) were called active. About 18% were inconclusive and are not listed. Cut-off read from the data, not from the text of the source: active = normalized growth mostly below about 0.91 (no sharp cut-off); inconclusive = no clear call, values can overlap the other calls; inactive = mostly above about 0.92. The list shows a part of the results.

Assay: chemical genetic growth profiling, strain panel (AID 1159580);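 note: tested at 20 µM; growth read once vehicle control cultures reached saturation at 30 °C; 1 = growth at the plate median or of vehicle wells; lower values mean less growth of the strain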
Conditions: S. cerevisiae deletion strains, growth OD

Measured: normalized growth

Clc1ccc(COC(Cn2ccnc2)c2ccc(Cl)cc2Cl)cc1 (stereo not given)
active: locus YAL013W, strain DEP1, active compounds read low 0.0557 | locus YAL021C, strain ccr4, active compounds read low 0.0668 | locus YAL026C, strain drs2, active compounds read low 0.0618 | locus YAL030W, strain snc1, active compounds read low 0.0554 | locus YBL061C, strain skt5, active compounds read low 0.0644 | locus YBR009C, strain hhf1, active compounds read low 0.0597 | locus YBR021W, strain FUR4, active compounds read low 0.086 | locus YBR023C, strain chs3, active compounds read low 0.0622 | locus YBR171W, strain sec66, active compounds read low 0.0758 | locus YBR229C, strain ROT2, active compounds read low 0.0463 | locus YBR231C, strain swc5, active compounds read low 0.0645 | locus YBR279W, strain paf1, active compounds read low 0.0619 | locus YCL011C, strain gbp2, active compounds read low 0.0566 | locus YCL016C, strain dcc1, active compounds read low 0.0644 | locus YCL029C, strain bik1, active compounds read low 0.06 | locus YCL061C, strain MRC1, active compounds read low 0.0624 | locus YCL069W, strain vba3, active compounds read low 0.0606 | locus YCR088W, strain abp1, active compounds read low 0.0621 | locus YDL005C, strain med2, active compounds read low 0.0718 | locus YDL035C, strain GPR1, active compounds read low 0.0503 | locus YDL040C, strain nat1, active compounds read low 0.0573 | locus YDL074C, strain BRE1, active compounds read low 0.0774 | locus YDL101C, strain DUN1, active compounds read low 0.055 | locus YDL134C, strain PPH21, active compounds read low 0.0501 | locus YDL185W, strain tfp1, active compounds read low 0.0607 | locus YDL192W, strain arf1, active compounds read low 0.0606 | locus YDR001C, strain nth1, active compounds read low 0.0586 | locus YDR069C, strain doa4, active compounds read low 0.0605 | locus YDR101C, strain arx1, active compounds read low 0.0571 | locus YDR137W, strain rgp1, active compounds read low 0.093 | locus YDR150W, strain NUM1, active compounds read low 0.055 | locus YDR159W, strain sac3, active compounds read low 0.0898 | locus YDR162C, strain NBP2, active compounds read low 0.0476 | locus YDR195W, strain ref2 0.131 | locus YDR297W, strain sur2, active compounds read low 0.0541 | locus YDR318W, strain mcm21, active compounds read low 0.061 | locus YDR334W, strain swr1, active compounds read low 0.0622 | locus YDR335W, strain msn5, active compounds read low 0.0604 | locus YDR388W, active compounds read low 0.0583 | locus YDR392W, strain spt3, active compounds read low 0.0764 | locus YDR502C, strain sam2, active compounds read low 0.0603 | locus YEL003W, strain gim4, active compounds read low 0.0531 | locus YEL037C, strain rad23, active compounds read low 0.0573 | locus YEL061C, strain CIN8 (second series), active compounds read low 0.0612 | locus YEL061C, strain CIN8, active compounds read low 0.0491 | locus YER015W, strain faa2, active compounds read low 0.0598 | locus YER016W, strain bim1, active compounds read low 0.0634 | locus YER110C, active compounds read low 0.0724 | locus YER111C, strain swi4, active compounds read low 0.0738 | locus YER155C, strain BEM2 (second series), active compounds read low 0.0963 | locus YER155C, strain BEM2, active compounds read low 0.0618 | locus YER167W, strain BCK2, active compounds read low 0.0498 | locus YFR010W, strain ubp6, active compounds read low 0.0675 | locus YGL078C, strain dbp3, active compounds read low 0.0728 | locus YGL086W, strain mad1, active compounds read low 0.0553 | locus YGL167C, strain pmr1, active compounds read low 0.0771 | locus YGL173C, strain kem1, active compounds read low 0.0703 | locus YGL227W, strain vid30, active compounds read low 0.0629 | locus YGL240W, strain doc1, active compounds read low 0.089 | locus YGL248W, strain PDE1, active compounds read low 0.046 | locus YGL253W, strain hxk2, active compounds read low 0.0531 | locus YGR135W, strain pre9, active compounds read low 0.0589 | locus YGR229C, strain SMI1, active compounds read low 0.0609 | locus YGR252W, strain gcn5, active compounds read low 0.114 | locus YHR013C, strain ard1, active compounds read low 0.0983 | locus YHR027C, strain rpn1, active compounds read low 0.0623 | locus YHR030C, strain SLT2, active compounds read low 0.0501 and 0.104 | locus YHR079C, strain IRE1 (second series), active compounds read low 0.058 | locus YHR079C, strain IRE1, active compounds read low 0.114 | locus YHR094C, strain hxt1, active compounds read low 0.0575 | locus YHR129C, strain ARP1, active compounds read low 0.0576 | locus YHR142W, strain chs7, active compounds read low 0.0716 | locus YHR200W, strain rpn10, active compounds read low 0.0591 | locus YIL066C, strain RNR3, active compounds read low 0.143 | locus YIL073C, strain SPO22, active compounds read low 0.1 | locus YIL125W, strain kgd1, active compounds read low 0.0707 | locus YIR030C, strain dcg1, active compounds read low 0.0577 | locus YJL092W, strain hpr5, active compounds read low 0.0592 | locus YJL095W, strain BCK1 (second series), active compounds read low 0.0566 | locus YJL095W, strain BCK1, active compounds read low 0.0581 and 0.1 | locus YJL115W, strain asf1, active compounds read low 0.0714 | locus YJL129C, strain trk1, active compounds read low 0.0943 | locus YJL134W, strain LCB3, active compounds read low 0.048 | locus YJL154C, strain vps35, active compounds read low 0.0599 | locus YJL164C, strain tpk1, active compounds read low 0.0592 | locus YJL166W, strain qcr8, active compounds read low 0.0601 | locus YJL168C, strain set2, active compounds read low 0.0595 | locus YJL187C, strain SWE1 (second series), active compounds read low 0.0469 | locus YJL187C, strain SWE1, active compounds read low 0.058 | locus YJR043C, strain POL32, active compounds read low 0.0638
